Data on 13 molecules can be found in PubChem BioAssay (NCATS).

Experiment in all cases: qHTS profiling for inhibitors of Plasmodium falciparum proliferation (AID 504749); also: nearly all actives have a fitted effect of over 60% in size
Common to all, as to settings: P. falciparum in erythrocytes, SYBR Green DNA, 72 h; series mostly up to 28.7 µM

The subject of assay [1] is CP256. Summed up: (§1)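 Each compound contacts P. falciparum-infected red blood cells for 72 h at 37 C; lysis buffer (Tris, EDTA, saponin, Triton X, SYBR Green I) is added and fluorescence measured next morning; values normalized to controls.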
Assay [2] has as its system CP260. An outline of the steps: as §1
Assay [3] relates to CP262. Summed up:
as §1

Assay [4] deals with CP265. An outline of the steps: as §1
The subject of assay [5] is CP266. Summed up: as §1
Assay [6] relates to CP268. Summed up:
as §1

In assay [7] the test system is CP269. Summed up:
as §1

Assay [8] relates to CP286. An outline of the steps:
as §1

Assay [9] deals with CP291. Summed up:
as §1

Assay [10] has as its system CP297. Summed up: as §1
For assay [11], the system named is CP305. Summed up:
as §1

In assay [12] the test system is CP315. An outline of the steps:
as §1

Assay [13] relates to CP325. Summed up: as §1
For assay [14], the system named is CP329. An outline of the steps:
as §1

Assay [15] concerns CP335. Summed up:
as §1

Assay [16] deals with DFO2036. Summed up:
as §1

The test system of assay [17] is DIV14. An outline of the steps: as §1
For assay [18], the system named is DIV17. An outline of the steps: as §1
Assay [19] has as its system DIV30. An outline of the steps: as §1
The test system of assay [20] is Dd2. An outline of the steps:
as §1

Records with an inconclusive call do not appear. The source made the active and inactive calls. Calls follow the shape of the dose curve; as a rule, active = well fitted inhibition curve with a large enough effect; inconclusive = small, poorly fitted or top-dose-only effect; inactive = flat fitted curve, though single readings scatter.
Potency is read from the fitted curve at half-maximal effect.

For `CN(C)C(=O)Oc1ccc[n+](C)c1`, the Potency entry in assay [1], in [2], in [3], in assay [4], in assay [5] and in [6] was “inactive” throughout. Also, the Potency entry in [7], in assay [8], in assay [9], in assay [10], in [11] and in assay [12] was “inactive” throughout. In addition, the Potency result in [13], in [14], in assay [15], in [16], in assay [17] and in assay [18] was “inactive” in each case. Also, the Potency result in assay [19] and in [20] was “inactive” each time.
With `Cc1nc2c([nH]1)c(=O)n(C)c(=O)n2Cc1ccco1`, the Potency entry in assay [1], in [2], in assay [3], in [4], in [5] and in assay [6] was “inactive” throughout. For the same molecule, the Potency entry in assay [7], in assay [8], in [9], in [10], in [11] and in assay [12] was “inactive” in each case. Moreover, the Potency entry in assay [13], in assay [14], in assay [15], in [16], in [17] and in assay [18] was “inactive” in each case. Moreover, the Potency result in [19] and in assay [20] was “inactive” each time.
For the molecule `O=C(O)CP(=O)(O)O`, the Potency entry in [1], in [2], in [3], in assay [4], in assay [5] and in [6] was “inactive” in each case. Further, the Potency entry in assay [7], in [8], in assay [9], in [10], in assay [11] and in assay [12] was “inactive” in each case. Further, the Potency entry in assay [13], in [14], in [15], in [16], in assay [17] and in assay [18] was “inactive” throughout. The Potency entry in assay [19] and in [20] was “inactive” throughout.
Consider `CN=C(NC#N)NCCSCc1nc[nH]c1C`, for which the Potency result in assay [1], in assay [2], in [3], in assay [4], in assay [5] and in [6] was “inactive” throughout. In addition, the Potency result in [7], in assay [8], in assay [9], in [10], in assay [11] and in assay [12] was “inactive” each time. Moreover, the Potency entry in [13], in [14], in assay [15], in assay [16], in [17] and in [18] was “inactive” throughout. The Potency result in [19] and in [20] was “inactive” throughout.
As to `O=c1[nH]c(=O)n([C@H]2C[C@H](O)[C@@H](CO)O2)cc1Br`, the Potency entry in assay [1], in [2], in assay [3], in assay [4], in [5] and in [6] was “inactive” in each case. Besides, the Potency entry in [7], in assay [8], in assay [9], in [10], in [11] and in assay [12] was “inactive” in each case. In addition, the Potency entry in assay [13], in assay [14], in [15], in [16], in assay [17] and in assay [18] was “inactive” throughout. For the same molecule, the Potency entry in assay [19] and in [20] was “inactive” each time.
Consider `Cc1cc(C)c(/C=C2\C(=O)Nc3ccccc32)[nH]1`, for which the Potency result in assay [1], in [2], in assay [3], in assay [4], in [5] and in assay [6] was “inactive” throughout. For the same molecule, the Potency result in assay [7], in [8], in assay [9], in assay [10], in assay [11] and in assay [12] was “inactive” in each case. Besides, the Potency result in assay [13], in assay [14], in assay [15], in assay [16], in assay [17] and in assay [18] was “inactive” each time. Further, the Potency entry in assay [19] and in assay [20] was “inactive” in each case.
Turning to `CCN(CC)CC(=O)Nc1c(C)cccc1C`, the Potency result in assay [1], in assay [2], in assay [3], in assay [4], in assay [5] and in [6] was “inactive” each time. Besides, the Potency entry in assay [7], in [8], in [9], in assay [10], in assay [11] and in [12] was “inactive” each time. Also, the Potency result in assay [13], in assay [14], in [15], in assay [16], in [17] and in [18] was “inactive” throughout. The Potency entry in assay [19] and in assay [20] was “inactive” each time.
Regarding `O=C(CCNNC(=O)c1ccncc1)NCc1ccccc1`, the Potency entry in assay [1], in assay [2], in assay [3], in assay [4], in [5] and in assay [6] was “inactive” in each case. Further, the Potency entry in assay [7], in [8], in assay [9], in [10], in [11] and in assay [12] was “inactive” in each case. The Potency result in assay [13], in assay [14], in [15], in assay [16], in assay [17] and in assay [18] was “inactive” in each case. The Potency entry in assay [19] and in assay [20] was “inactive” in each case.
As for `CC(C(=O)O)c1ccc(CC2CCCC2=O)cc1` (stereo not given), the Potency entry in assay [1], in assay [2], in assay [3], in assay [4], in [5] and in assay [6] was “inactive” throughout. Besides, the Potency entry in [7], in assay [8], in assay [9], in assay [10], in [11] and in assay [12] was “inactive” in each case. Besides, the Potency result in assay [13], in assay [14], in [15], in [16], in assay [17] and in assay [18] was “inactive” throughout. Moreover, the Potency entry in assay [19] and in [20] was “inactive” each time.
In the case of `CCN1CCC[C@H]1CNC(=O)c1c(O)c(Cl)cc(Cl)c1OC`, the Potency result in [1], in assay [2], in assay [3], in assay [4], in assay [5] and in assay [6] was “inactive” in each case. Also, the Potency entry in assay [7], in [8], in [9], in [10], in [11] and in [12] was “inactive” throughout. For the same molecule, the Potency entry in [13], in assay [14], in assay [15], in [16], in assay [17] and in assay [18] was “inactive” each time. Moreover, the Potency entry in [19] and in assay [20] was “inactive” throughout.
`C[N+](C)(C)CCOC(N)=O`: the Potency result in assay [1], in assay [2], in assay [3], in [4], in assay [5] and in [6] was “inactive” in each case. The Potency entry in assay [7], in assay [8], in assay [9], in assay [10], in [11] and in assay [12] was “inactive” each time. For the same molecule, the Potency result in [13], in assay [14], in assay [15], in [16], in assay [17] and in [18] was “inactive” throughout. Further, the Potency entry in assay [19] and in [20] was “inactive” throughout.
For the molecule `C[C@]12CCC(=O)C=C1CC[C@@H]1[C@@H]2CC[C@@]2(C)[C@H]1CC[C@]2(O)C(=O)CO`, the Potency entry in assay [1], in assay [2], in [3], in assay [4], in assay [5] and in assay [6] was “inactive” each time. The Potency result in assay [7], in assay [8], in assay [9], in assay [10], in assay [11] and in assay [12] was “inactive” in each case. In addition, the Potency result in [13], in assay [14], in assay [15], in [16], in [17] and in assay [18] was “inactive” throughout. For the same molecule, the Potency entry in assay [19] and in assay [20] was “inactive” throughout.
For `COC(=O)C1=C(C)NC(C)=C(C(=O)OC(C)(C)CN(C)CCC(c2ccccc2)c2ccccc2)C1c1cccc([N+](=O)[O-])c1` (stereo not given), the Potency was 2.82 µM (active) in assay [1]; 2.24 µM (active) in [2]; 4.26 µM (active) in assay [3]; 3.55 µM (active) in assay [4]; 6.75 µM (active) in assay [5]; 7.57 µM (active) in assay [6]. Also, the Potency is 4.26 µM (active) in assay [7]; 2.51 µM (active) in [8]; 3.79 µM (active) in assay [9]; 3.79 µM (active) in [10]; 5.36 µM (active) in assay [11]; 4.26 µM (active) in assay [12]. Further, the Potency in [13] was 6.01 µM (active); in [14], 3.79 µM (active); in [15], 1.51 µM (active); in [16], 3.55 µM (active); in assay [17] it was 3.79 µM (active); in assay [18], 3.38 µM (active). The Potency in assay [19] was 4.78 µM (active); in assay [20], 2.24 µM (active).
